Compounds without any hit were thinned out: in the full panel of roughly 79,000, 15% have a hit. Values without a mark were called inactive. Activity calls are given as the source filed them. Rule as the data show it: active = growth inhibition above about 70%; inactive = the rest.
Test: NCI Yeast Anticancer Drug Screen. Data for the sgs1 mgt1 strain (AID 161);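 also: 0% = growth of cultures given vehicle only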
Details: S. cerevisiae sgs1 mgt1 strain, stronger effect = higher value
Protocol: Growth inhibition of yeast strains with defined genetic alterations is measured as a screen for potential anti-cancer activity. Selected strains with alterations in DNA damage repair or cell cycle control were exposed to compounds and growth inhibition was measured relative to vehicle treated controls. The strain used in this assay is sgs1 mgt1

[1] = at 5.0 µM (retest, dose inferred, filed as 0.5)
[2] = at 50.0 µM (retest, dose inferred, filed as 5.0)

Compound	growth inhibition [1]	growth inhibition [2]	growth inhibition (at 50.0 µM)
CCCCCCCCCCC(=O)Cl	-18%	36%	56.9%
CC(=O)ON1C(=O)c2cccc3cccc(c23)C1=O	22%	92% (active)	90.7% (active)
C=CC(C)(O)CCC1C(=C)C(O)CC2C(C)(C)CCCC12C (configuration not stated)	-23%	81% (active)	80.5% (active)
c1ccc2c(c1)NC(NC1Nc3ccccc3N1)N2	-4%	66%	15.7%
BrCC[P+](c1ccccc1)(c1ccccc1)c1ccccc1	49%	99% (active)	87% (active)
CN(C)c1nc2sc3c(c2c(=O)o1)CCCC3	-7%	19%	54.3%
O=C(O)c1ccccc1-c1ccccc1C(=O)Nc1ccc2c(c1)Cc1ccccc1-2	-7%	17%	62.6%
CCCN(CCC)CC(O)c1cc(-c2ccc(Cl)cc2)nc2c(C)c(Cl)ccc12 (configuration not stated)	36%	97% (active)	98.5% (active)
Cc1ccc(NC(=O)/C(Cl)=C(\Cl)C(=O)O)cc1C	21%	100% (active)	99.5% (active)
O=C(CCCN1CCC2(CC1)CC(=O)N(N1CCCCCC1)C2=O)c1ccc(F)cc1	45%	74% (active)	84.4% (active)
Cn1c2ccccc2c(=O)c2cc(NC(=O)CCCCC(=O)Nc3ccc4c(c3)c(=O)c3ccccc3n4C)ccc21	-4%	16%	-1.45%
O=C(N=Nc1ccccc1Cl)NNc1ccccc1Cl	-18%	8%	26.8%
O=C(O)CNc1ccc(Cl)c(Cl)c1	-6%	22%	38.4%
c1ccc2c(c1)c1ncccc1c1nccnc21	-60%	-53%	0%

Reference: PubChem BioAssay (NCI)
